D1 potentiator: enhances dopamine response at the human D1 receptor; P21728; HEK293 TREx D1 cells, calcium flux, dopamine EC20 potentiation; potentiation, % at 10 µM; 360,000 compounds, 0.036% hits; AID 504651; in the data active means potentiation above about 30%
D3 antag: D3 dopamine receptor (human) antagonism | D3R cells, DiscoveRx beta-arrestin luminescence, antagonist mode; hits give low values | 360,000 compounds, 2.5% hits | max response, negative = inhibition, % | P35462; in the data active means max response below about -50%; inconclusive means no clear call, values can overlap the other calls
Target sequence (P35462 whole entry, looked up): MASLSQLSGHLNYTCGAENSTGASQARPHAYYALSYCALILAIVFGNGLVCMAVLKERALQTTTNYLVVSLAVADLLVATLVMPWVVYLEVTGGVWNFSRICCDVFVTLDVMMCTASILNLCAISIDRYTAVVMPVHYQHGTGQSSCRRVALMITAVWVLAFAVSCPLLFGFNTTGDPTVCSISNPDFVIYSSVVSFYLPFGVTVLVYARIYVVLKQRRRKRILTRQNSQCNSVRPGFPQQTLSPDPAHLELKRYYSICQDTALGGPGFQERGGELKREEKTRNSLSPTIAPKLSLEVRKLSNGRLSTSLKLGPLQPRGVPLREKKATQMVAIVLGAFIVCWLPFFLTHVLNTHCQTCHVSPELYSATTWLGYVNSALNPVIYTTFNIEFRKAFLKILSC
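Cells expressing the human receptor were seeded at 1500 cells/well, incubated overnight at 37 degrees C in 5% CO2, then exposed to library compounds with dopamine controls for 90 minutes at 37 degrees C before luminescent detection.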
D1 ag: activates the human D1 dopamine receptor | activation, % at 2 µM | HEK293 T-REx D1 cells, calcium flux, agonist mode | 360,000 compounds, 1% hits | AID 504660; in the data active means activation above about 30%
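Tetracycline-induced HEK293 TREx D1 cells, force-coupled to calcium signalling, were dye-loaded with a no-wash calcium kit. Compound was pin-added after a 10 s baseline. Fluorescence was read kinetically at 1 cycle/s for 180 s, with calcium rises flagged as agonism.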
D3 ag: D3 dopamine receptor (human) agonism; P35462; D3R DiscoveRx beta-arrestin cells, luminescence, 90 min; max activation, %; 410,000 compounds, 0.58% hits; AID 652048; in the data active means max activation above about 30%
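Agonist mode: compounds and dopamine controls were applied to plated cells for 90 min at 37 degrees C after an overnight attachment at 1500 cells/well. Luminescent read-out followed 30 - 60 minutes at room temperature with DiscoveRx detection reagent.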
D1 antag: human D1 dopamine receptor antagonism; activity change, negative = inhibition, % at 10 µM; HEK293 TREx D1 cells, calcium flux, dopamine EC80; hits give low values; P21728; 360,000 compounds, 3.2% hits; in the data active means activity change below about -30%
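Kinetic fluorescence of a calcium dye serves as the read-out. D1-expressing Hek293 Trex cells, induced overnight at 30 C, are exposed to compound for 180 s before an EC80 dopamine addition, then read 180 s further.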
Of the large screens only hits and unclear results are named; the others gave an inactive call; ! = not active in a repeat. Hits are enriched below; roughly 6.1% of the tested compounds scored in any of these assays.

CSc1ncnc2c1ncn2CCCN1CCN(c2ncccn2)CC1	D3 ag 38 (no result: D1 potentiator, D1 ag, D1 antag)
COc1ccc(-c2nc3c4ccccc4n(CC(=O)Nc4cc(F)ccc4F)c(=O)n3n2)cc1	none (no result: D3 antag, D1 antag)
Cc1cc(Cl)ccc1OCC(=O)OC(C)C(=O)NC(N)=O (stereo unspecified)	D3 ag 45.7
CC(=O)N(C1=C(O)c2ccccc2C(=O)C1=O)C1CCCCC1	D1 antag -38
Cc1cccc(Nc2c3c(nc4ncnn24)CCC3)c1	D1 antag -30
CCOc1ccc(CNC(=O)C2CCCN(c3nc4c(C)cc(C)cc4s3)C2)cc1 (stereo unspecified)	none (no result: D3 antag)
COc1cccc(-c2cc(NC=O)c3ncc(-c4cccc(C(=O)N(C)C)c4)n3c2)c1	none (no result: D1 potentiator, D1 ag, D1 antag)
Cc1ccc(C(=O)C2CCN(CC(=O)NCc3ccc(F)cc3)CC2)cc1	D3 antag -93
CC(=O)c1ccc(NC(=O)CN2CCN(S(=O)(=O)c3ccc4ccccc4c3)CC2)cc1	D1 ag 35, D1 antag -35 (no result: D1 potentiator)
CCOc1ccccc1NC(=O)CN(c1ccc(OC)cc1)S(=O)(=O)c1c(C)noc1C	D3 antag inconclusive
O=C(c1ccc(N2CCN(C3CC(=O)N(Cc4cccs4)C3=O)CC2)cc1)c1cccnc1 (stereo unspecified)	none
Cc1csc(CNc2ncnc3ccc(-c4ccco4)cc23)c1	D1 antag -39.3 (no result: D3 antag, D3 ag)
CC(C)(C)C1CCC(N2CCN(c3ccccc3)CC2)CC1 (stereo unspecified)	D3 antag -53
Cc1cccc(N2CCN(C(=O)C3CCN(c4ncnc5c4nc4n5CCCCC4)CC3)CC2C)c1 (stereo unspecified)	D3 ag 35.3!
O=C1Cc2ccccc2Sc2ccccc21	none
COC(=O)COc1cccc(NS(=O)(=O)c2ccc(NC(C)=O)cc2)c1	D3 antag -64
CS(=O)(=O)Nc1ccccc1C(=O)OCc1cc(=O)n2nc(C3CCCCC3)sc2n1	none (no result: D3 antag)
Cc1nnc(N2CCN(C(=O)Nc3cc(F)ccc3F)CC2)c2nn(-c3ccc(Cl)cc3)c(C)c12	none (no result: D3 antag)
CC(NCC(O)COc1ccc(Br)cc1)c1ccccc1 (stereo unspecified)	none
CCCc1nnc(NC(=O)c2nc(S(=O)(=O)Cc3ccc(C)cc3)ncc2Cl)s1	D3 antag -65
CC1CCN(c2nc3ccc(C(=O)NCc4ccccc4Cl)cc3s2)CC1	none (no result: D3 antag)
CCC1Oc2ccc(C)cc2N(CC(=O)NCCCN2CCCC2)C1=O (stereo unspecified)	D3 antag -68
O=[N+]([O-])c1ccc(S(=O)(=O)N2CCN(Cc3ccco3)CC2)cc1	D3 antag inconclusive
O=C(COc1ccccc1)Nc1ccccc1C(=O)OCc1cc(=O)n2nc(C3CC3)sc2n1	none (no result: D3 antag)
O=C(c1ccco1)N1CCN(c2nc(-c3ccc(F)cc3)cs2)CC1	D1 antag -42
FC(F)(F)c1cnc(NNC(=S)Nc2ccc(Cl)cc2)c(Cl)c1	D3 antag -64.1
N=C1SC(c2ccccc2)C(=O)N1c1ncc(Cc2ccccc2Cl)s1 (stereo unspecified)	D3 antag inconclusive, D1 antag -43.2
CC(C)(O)C#Cc1ccc(CN2CCN(Cc3ccccc3)C(CCO)C2)s1 (stereo unspecified)	none
CCOC(=O)Cn1c(=O)oc2cc(S(=O)(=O)NCCc3ccc(C)cc3)ccc21	none
COc1cc2c(cc1OC)CN(C(=O)CCNC(=O)c1ccc(Br)cc1)CC2	none
Cc1ccc(-c2c(C(=O)N/N=C/c3ccsc3)nnn2-c2nonc2N)cc1	D1 ag 148
CCc1nn2c(N)c(/C=C3\C=Nc4ccccc43)c(=O)nc2s1	D3 antag -50!
O=C(NCCN1CCN(c2ccccc2)CC1)c1cccn2c(=O)c3ccccc3nc12	none
N#C/C(=C/c1ccc(N2CCCCC2)o1)C(=O)Nc1ccc2ccccc2c1	D1 ag 313, D1 antag -38
O=C(O)/C=C/C(=O)c1ccc2c(c1)CCc1ccccc1-2	D3 antag -139
O=C(NCc1ccccc1)N1CCN(c2ccccc2)CC1	none
CC(C)CCNC(=O)c1ccc(Cn2c(SCC(=O)NC(C)C)nc3ccccc3c2=O)cc1	none (no result: D3 antag)
COc1ccccc1CNC(=O)Cn1c(=O)oc2cc(S(=O)(=O)NCc3ccccc3)ccc21	none (no result: D3 antag)
O=C(Nc1ccc(N2CCCC2)c(Cl)c1)c1cccs1	D1 antag -31.7
COc1ccc(CN2CCC(N(CCc3ccccc3)Cc3ccccc3)CC2)c(OC)c1	D3 antag -62
COCCNC(=O)C1CCCN(C(=O)c2cncc(Br)c2)CC1 (stereo unspecified)	D3 antag -77 (no result: D1 potentiator, D1 ag, D1 antag)
CC(=Nc1ccccc1)c1sc2ccccc2c1O	none
O=C(COC(=O)CNC(=O)c1ccccc1)Nc1cc(C(F)(F)F)ccc1Cl	none (no result: D3 antag, D3 ag)
Cc1onc(-c2c(Cl)cccc2Cl)c1C(=O)c1c[nH]c(C(=O)NCCCN2CCOCC2)c1	D3 antag -53.8
Cc1ccc(C=Nc2cccnc2N)cc1	D1 ag 90
CCOC(=O)C1=C(CN2CCC(C)CC2)NC(=O)NC1c1ccc(OC(C)C)cc1 (stereo unspecified)	none (no result: D3 antag)
Cc1cc(C(=O)CSc2nc(N)cc(=O)[nH]2)c(C)n1CC1CCCO1 (stereo unspecified)	none (no result: D1 potentiator, D1 ag, D1 antag)
Cc1ccccc1NC(=O)CCc1c(C)nn(-c2ccc(N3CCOCC3)nn2)c1C	none
Cc1cccc(N2CCN(S(=O)(=O)c3cc(C(=O)Nc4ccc(Oc5ccccc5)cc4)ccc3F)CC2)c1C	none (no result: D3 antag)
CCCn1cc(SCC(=O)Nc2cc(C)on2)c2ccccc21	none
COc1ccccc1CNC(=O)CC(c1ccc(C)cc1)N1Cc2ccccc2C1=O (stereo unspecified)	none (no result: D3 antag)
O=c1[nH]cc(N=Cc2cc(Cl)cc(Cl)c2O)c(=O)[nH]1	D3 antag -67
Cc1ccc(C(NC(=O)C2CCN(Cc3ccc(Oc4ccccc4)cc3)CC2)c2ccccn2)cc1 (stereo unspecified)	D3 antag -83.1 (no result: D1 potentiator, D1 ag, D1 antag)
CCCCSCCCNC(=O)C1CCN(Cc2nc(-c3ccc(CC)cc3)oc2C)CC1	none (no result: D3 antag)
COc1ccccc1N1CCN(CCN(C(=O)C2CCCCC2)c2ccccn2)CC1	D3 antag -85
CC(=O)c1cc(-c2ccc(F)cc2)n(CCC(=O)Nc2nc3ccc(C)cc3s2)c1C	none (no result: D3 antag)
CCCCCc1cc(=O)oc2c(C(CCN3CCCC3)c3cc(OC)c(OC)c(OC)c3)c(OC)cc(OC)c12 (stereo unspecified)	D3 antag -51, D1 ag 37, D1 antag -34

From PubChem BioAssay
